Laboratory results: PubChem BioAssay AID1159580 (chemical genetic matrix, 2015)
Among all 5,500 compounds or so, about 2,000 (36%) were called active. Inconclusive results (about 18%) are left out. Rule as the data show it: active = normalized growth mostly below about 0.91 (no sharp cut-off); inconclusive = no clear call, values can overlap the other calls; inactive = mostly above about 0.92. Some of the results follow.

Experiment: chemical genetic growth profiling, strain panel (AID 1159580);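 also: tested at 20 µM; growth read once vehicle control cultures reached saturation at 30 °C; 1 = growth at the plate median or of vehicle wells; lower values mean less growth of the strain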
Details: growth OD

Measured: normalized growth

NS(=O)(=O)c1cc2c(cc1Cl)NC(CSCc1ccccc1)=NS2(=O)=O
inactive: S. cerevisiae deletion strains, locus YJR075W, strain HOC1, stronger effect = lower value 0.971 | S. cerevisiae deletion strains, locus YKL009W, strain mrt4, stronger effect = lower value 0.99 | S. cerevisiae deletion strains, locus YKL068W, stronger effect = lower value 0.988 | S. cerevisiae deletion strains, locus YKL085W, strain MDH1 (second series), stronger effect = lower value 0.998 | S. cerevisiae deletion strains, locus YKL085W, strain MDH1, stronger effect = lower value 0.998 | S. cerevisiae deletion strains, locus YKL160W, strain elf1, stronger effect = lower value 1.01 | S. cerevisiae deletion strains, locus YKL190W, strain CNB1, stronger effect = lower value 0.987 | S. cerevisiae deletion strains, locus YKR001C, strain vps1, stronger effect = lower value 0.982 | S. cerevisiae deletion strains, locus YKR026C, strain gcn3, stronger effect = lower value 1.02 | S. cerevisiae deletion strains, locus YKR091W, strain srl3, stronger effect = lower value 1.02 | S. cerevisiae deletion strains, locus YLL001W, strain dnm1, stronger effect = lower value 1.03 | S. cerevisiae deletion strains, locus YLL026W, stronger effect = lower value 1.02 | S. cerevisiae deletion strains, locus YLL041C, strain sdh2, stronger effect = lower value 1.02 | S. cerevisiae deletion strains, locus YLR027C, strain aat2, stronger effect = lower value 1.02 | S. cerevisiae deletion strains, locus YLR039C, strain RIC1, stronger effect = lower value 1.05 | S. cerevisiae deletion strains, locus YLR058C, strain SHM2, stronger effect = lower value 0.982 | S. cerevisiae deletion strains, locus YLR102C, strain apc9, stronger effect = lower value 0.986 | S. cerevisiae deletion strains, locus YLR113W, strain HOG1, stronger effect = lower value 0.97 | S. cerevisiae deletion strains, locus YLR221C, strain rsa3, stronger effect = lower value 1.02 | S. cerevisiae deletion strains, locus YLR258W, strain gsy2, stronger effect = lower value 0.994 | S. cerevisiae deletion strains, locus YLR262C, strain YPT6 (second series), stronger effect = lower value 1.05 | S. cerevisiae deletion strains, locus YLR262C, strain YPT6, stronger effect = lower value 1.04 | S. cerevisiae deletion strains, locus YLR268W, strain sec22, stronger effect = lower value 0.992 | S. cerevisiae deletion strains, locus YLR320W, strain mms22, stronger effect = lower value 0.976 | S. cerevisiae deletion strains, locus YLR330W, strain CHS5, stronger effect = lower value 0.987 | S. cerevisiae deletion strains, locus YLR342W, strain FKS1 (second series), stronger effect = lower value 1.01 | S. cerevisiae deletion strains, locus YLR342W, strain FKS1, stronger effect = lower value 1.02 | S. cerevisiae deletion strains, locus YLR357W, strain rsc2, stronger effect = lower value 1.02 | S. cerevisiae deletion strains, locus YLR370C, strain arc18, stronger effect = lower value 1.01 | S. cerevisiae deletion strains, locus YLR371W, strain rom2, stronger effect = lower value 0.974 | S. cerevisiae deletion strains, locus YLR384C, strain iki3, stronger effect = lower value 1.02 | S. cerevisiae deletion strains, locus YLR418C, strain cdc73, stronger effect = lower value 0.994 | S. cerevisiae deletion strains, locus YML016C, strain PPZ1, stronger effect = lower value 0.987 | S. cerevisiae deletion strains, locus YML032C, strain rad52, stronger effect = lower value 0.995 | S. cerevisiae deletion strains, locus YML120C, strain ndi1, stronger effect = lower value 1.04 | S. cerevisiae deletion strains, locus YML124C, strain tub3, stronger effect = lower value 0.995 | S. cerevisiae deletion strains, locus YMR058W, strain fet3, stronger effect = lower value 1.02 | S. cerevisiae deletion strains, locus YMR078C, strain ctf18, stronger effect = lower value 0.983 | S. cerevisiae deletion strains, locus YMR125W, strain sto1, stronger effect = lower value 1.01 | S. cerevisiae deletion strains, locus YMR129W, stronger effect = lower value 1.03 | S. cerevisiae deletion strains, locus YMR205C, strain PFK2, stronger effect = lower value 1.02 | S. cerevisiae deletion strains, locus YMR223W, strain ubp8, stronger effect = lower value 0.985 | S. cerevisiae deletion strains, locus YMR231W, strain pep5, stronger effect = lower value 1.01 | S. cerevisiae deletion strains, locus YMR263W, strain SAP30, stronger effect = lower value 0.977 | S. cerevisiae deletion strains, locus YMR307W, strain GAS1, stronger effect = lower value 0.971 | S. cerevisiae deletion strains, locus YNL067W, strain RPL9B, stronger effect = lower value 0.959 | S. cerevisiae deletion strains, locus YNL071W, strain lat1, stronger effect = lower value 0.978 | S. cerevisiae deletion strains, locus YNL153C, strain GIM3, stronger effect = lower value 0.966 | S. cerevisiae deletion strains, locus YNL183C, strain NPR1, stronger effect = lower value 0.909 | S. cerevisiae deletion strains, locus YNL209W, strain ssb2, stronger effect = lower value 1 | S. cerevisiae deletion strains, locus YNL233W, strain BNI4, stronger effect = lower value 0.958 | S. cerevisiae deletion strains, locus YNL248C, strain rpa49, stronger effect = lower value 1 | S. cerevisiae deletion strains, locus YNL250W, strain rad50, stronger effect = lower value 0.978 | S. cerevisiae deletion strains, locus YNL271C, strain bni1, stronger effect = lower value 0.998 | S. cerevisiae deletion strains, locus YNL298W, strain CLA4, stronger effect = lower value 0.982 | S. cerevisiae deletion strains, locus YNL307C, strain MCK1, stronger effect = lower value 0.983 | S. cerevisiae deletion strains, locus YNL322C, strain KRE1 (second series), stronger effect = lower value 1.02 | S. cerevisiae deletion strains, locus YNL322C, strain KRE1, stronger effect = lower value 0.994 | S. cerevisiae deletion strains, locus YNR049C, strain mso1, stronger effect = lower value 1.02 | S. cerevisiae deletion strains, locus YNR052C, strain pop2, stronger effect = lower value 0.981 | S. cerevisiae deletion strains, locus YOL012C, strain htz1 0.861 | S. cerevisiae deletion strains, locus YOL147C, strain pex11, stronger effect = lower value 0.985 | S. cerevisiae deletion strains, locus YOR001W, strain rrp6, stronger effect = lower value 1.04 | S. cerevisiae deletion strains, locus YOR061W, strain CKA2, stronger effect = lower value 1 | S. cerevisiae deletion strains, locus YOR069W, strain VPS5, stronger effect = lower value 0.987 | S. cerevisiae deletion strains, locus YOR070C, strain gyp1, stronger effect = lower value 1 | S. cerevisiae deletion strains, locus YOR080W, strain dia2, stronger effect = lower value 1.03 | S. cerevisiae deletion strains, locus YOR083W, strain WHI5, stronger effect = lower value 1.05 | S. cerevisiae deletion strains, locus YOR106W, strain vam3, stronger effect = lower value 1.03 | S. cerevisiae deletion strains, locus YOR136W, strain idh2, stronger effect = lower value 0.979 | S. cerevisiae deletion strains, locus YOR144C, strain elg1, stronger effect = lower value 0.987 | S. cerevisiae deletion strains, locus YOR184W, strain ser1, stronger effect = lower value 0.985 | S. cerevisiae deletion strains, locus YOR231W, strain MKK1, stronger effect = lower value 0.959 | S. cerevisiae deletion strains, locus YOR265W, strain rbl2, stronger effect = lower value 1.01 | S. cerevisiae deletion strains, locus YOR270C, strain vph1, stronger effect = lower value 1.05 | S. cerevisiae deletion strains, locus YOR290C, strain snf2, stronger effect = lower value 1.01 | S. cerevisiae deletion strains, locus YOR316C, strain cot1, stronger effect = lower value 0.973 | S. cerevisiae deletion strains, locus YPL051W, strain arl3, stronger effect = lower value 1.02 | S. cerevisiae deletion strains, locus YPL078C, strain atp4, stronger effect = lower value 1.06 | S. cerevisiae deletion strains, locus YPL106C, strain sse1, stronger effect = lower value 0.973 | S. cerevisiae deletion strains, locus YPL240C, strain hsp82, stronger effect = lower value 1.01 | S. cerevisiae deletion strains, locus YPL256C, strain CLN2, stronger effect = lower value 0.935 | S. cerevisiae deletion strains, locus YPR119W, strain clb2, stronger effect = lower value 0.98 | S. cerevisiae deletion strains, locus YPR141C, strain kar3, stronger effect = lower value 0.973 | S. cerevisiae deletion strains, locus YPR163C, strain tif3, stronger effect = lower value 0.982 | S. cerevisiae deletion strains, locus YPR167C, strain met16, stronger effect = lower value 0.989 | S. cerevisiae deletion strains, strain wtn01, stronger effect = lower value 0.967 | S. cerevisiae strains, strain wild type, stronger effect = lower value 0.992
